Measured values from PubChem BioAssay AID1159580 (chemical genetic matrix, 2015).
Values joined by “and” are separate entries in the source; they are usually repeats but may differ in a detail not shown here. Identical values can stand only once. Hit rate of the full screen: of about 5,500 compounds, about 2,000 (36%) were called active. Not shown: some 18% with an inconclusive outcome. Rule as the data show it: active = normalized growth mostly below about 0.91 (no sharp cut-off); inconclusive = no clear call, values can overlap the other calls; inactive = mostly above about 0.92. This is one part of the list.

Experiment: chemical genetic growth profiling, strain panel (AID 1159580);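 also: tested at 20 µM; growth read once vehicle control cultures reached saturation at 30 °C; 1 = growth at the plate median or of vehicle wells; lower values mean less growth of the strain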
Settings: S. cerevisiae deletion strains, growth OD

Measured: normalized growth

COC(=O)[C@@H]1C(O)CC[C@H]2CN3CCc4c([nH]c5ccccc45)[C@@H]3C[C@@H]21 (some centres not stated)
inactive: locus YAL013W, strain DEP1, stronger effect = lower value 0.998 | locus YAL021C, strain ccr4, stronger effect = lower value 1.01 | locus YAL026C, strain drs2, stronger effect = lower value 1.01 | locus YAL030W, strain snc1, stronger effect = lower value 1.01 | locus YBL061C, strain skt5, stronger effect = lower value 1.01 | locus YBR009C, strain hhf1, stronger effect = lower value 0.998 | locus YBR021W, strain FUR4, stronger effect = lower value 1.01 | locus YBR023C, strain chs3, stronger effect = lower value 1.02 | locus YBR171W, strain sec66, stronger effect = lower value 1.02 | locus YBR229C, strain ROT2, stronger effect = lower value 0.99 | locus YBR231C, strain swc5, stronger effect = lower value 0.999 | locus YBR279W, strain paf1, stronger effect = lower value 1.02 | locus YCL011C, strain gbp2, stronger effect = lower value 1.01 | locus YCL016C, strain dcc1, stronger effect = lower value 1.02 | locus YCL029C, strain bik1, stronger effect = lower value 0.993 | locus YCL061C, strain MRC1, stronger effect = lower value 1.01 | locus YCL069W, strain vba3, stronger effect = lower value 1.01 | locus YCR088W, strain abp1, stronger effect = lower value 1.01 | locus YDL005C, strain med2, stronger effect = lower value 1.01 | locus YDL035C, strain GPR1, stronger effect = lower value 0.994 | locus YDL040C, strain nat1, stronger effect = lower value 1.01 | locus YDL074C, strain BRE1, stronger effect = lower value 1.01 | locus YDL101C, strain DUN1, stronger effect = lower value 0.99 | locus YDL134C, strain PPH21, stronger effect = lower value 0.996 | locus YDL185W, strain tfp1, stronger effect = lower value 0.971 | locus YDL192W, strain arf1, stronger effect = lower value 0.983 | locus YDR001C, strain nth1, stronger effect = lower value 1.02 | locus YDR069C, strain doa4, stronger effect = lower value 0.999 | locus YDR101C, strain arx1, stronger effect = lower value 1 | locus YDR137W, strain rgp1, stronger effect = lower value 1.02 | locus YDR150W, strain NUM1, stronger effect = lower value 0.973 | locus YDR159W, strain sac3, stronger effect = lower value 0.996 | locus YDR162C, strain NBP2, stronger effect = lower value 1.02 | locus YDR195W, strain ref2 1.02 | locus YDR297W, strain sur2, stronger effect = lower value 1.03 | locus YDR318W, strain mcm21, stronger effect = lower value 0.981 | locus YDR334W, strain swr1, stronger effect = lower value 1.02 | locus YDR335W, strain msn5, stronger effect = lower value 1.02 | locus YDR388W, stronger effect = lower value 0.999 | locus YDR392W, strain spt3, stronger effect = lower value 0.92 | locus YDR502C, strain sam2, stronger effect = lower value 1.01 | locus YEL003W, strain gim4, stronger effect = lower value 1.02 | locus YEL037C, strain rad23, stronger effect = lower value 1.03 | locus YEL061C, strain CIN8 (second series), stronger effect = lower value 1.02 | locus YEL061C, strain CIN8, stronger effect = lower value 0.998 | locus YER015W, strain faa2, stronger effect = lower value 1.01 | locus YER016W, strain bim1, stronger effect = lower value 1.02 | locus YER110C, stronger effect = lower value 0.982 | locus YER111C, strain swi4, stronger effect = lower value 1.01 | locus YER155C, strain BEM2 (second series), stronger effect = lower value 1.01 | locus YER155C, strain BEM2, stronger effect = lower value 0.992 | locus YER167W, strain BCK2, stronger effect = lower value 0.979 | locus YFR010W, strain ubp6, stronger effect = lower value 1.01 | locus YGL078C, strain dbp3, stronger effect = lower value 0.982 | locus YGL086W, strain mad1, stronger effect = lower value 0.955 | locus YGL167C, strain pmr1, stronger effect = lower value 1.01 | locus YGL173C, strain kem1, stronger effect = lower value 1 | locus YGL227W, strain vid30, stronger effect = lower value 1.02 | locus YGL240W, strain doc1, stronger effect = lower value 0.992 | locus YGL248W, strain PDE1, stronger effect = lower value 0.982 | locus YGL253W, strain hxk2, stronger effect = lower value 1.02 | locus YGR078C, strain PAC10, stronger effect = lower value 1 | locus YGR135W, strain pre9, stronger effect = lower value 1.01 | locus YGR229C, strain SMI1, stronger effect = lower value 1.03 | locus YGR252W, strain gcn5, stronger effect = lower value 1.01 | locus YHR013C, strain ard1, stronger effect = lower value 1.02 | locus YHR027C, strain rpn1, stronger effect = lower value 1.02 | locus YHR030C, strain SLT2, stronger effect = lower value 0.991 and 1.02 | locus YHR079C, strain IRE1 (second series), stronger effect = lower value 1.01 | locus YHR079C, strain IRE1, stronger effect = lower value 1.02 | locus YHR094C, strain hxt1, stronger effect = lower value 0.974 | locus YHR129C, strain ARP1, stronger effect = lower value 0.998 | locus YHR142W, strain chs7, stronger effect = lower value 1.02 | locus YHR200W, strain rpn10, stronger effect = lower value 0.988 | locus YIL066C, strain RNR3, stronger effect = lower value 0.984 | locus YIL073C, strain SPO22, stronger effect = lower value 0.915 | locus YIL125W, strain kgd1, stronger effect = lower value 0.981 | locus YIR030C, strain dcg1, stronger effect = lower value 0.994 | locus YJL092W, strain hpr5, stronger effect = lower value 1.01 | locus YJL095W, strain BCK1 (second series), stronger effect = lower value 1 | locus YJL095W, strain BCK1, stronger effect = lower value 1.03 and 1.02 | locus YJL115W, strain asf1, stronger effect = lower value 1.02 | locus YJL129C, strain trk1, stronger effect = lower value 1.03 | locus YJL134W, strain LCB3, stronger effect = lower value 0.985 | locus YJL154C, strain vps35, stronger effect = lower value 1.02 | locus YJL164C, strain tpk1, stronger effect = lower value 0.999 | locus YJL166W, strain qcr8, stronger effect = lower value 1.01 | locus YJL168C, strain set2, stronger effect = lower value 1 | locus YJL187C, strain SWE1 (second series), stronger effect = lower value 0.995 | locus YJL187C, strain SWE1, stronger effect = lower value 1.01 | locus YJR043C, strain POL32, stronger effect = lower value 0.998 | locus YJR066W, strain TOR1, stronger effect = lower value 0.954
